Assay results published in PMC12864922, “TDP-43 directly inhibits mRNA accumulation in neurites through modulation of mRNA stability”.
Over roughly 9,900 sequences, “r (bound/input frequency ratio)” has its median near 0.7; the highest 2% begin near 6.5. The list comes from a sample in which the highest values are over-represented; it also holds similar and randomly drawn sequences.

B1: ENSMUSG00000058297.485|Spock2 (ssRNA)
RNA: GGGAGUUCUACAGUCCGACGAUCGCUUCGAUAUCCGCAUGCUACUGGAGCUGCCCUACUAAGAGCCUCCUUAGCCCUGGGUGCUGGGAAGGAUGGUGUACGUUGGGGAAGUUUGAGGUUGGAGAGAGUAAAUGUGCCUUGAGAGACCACUCAGAGGUCCCAGGAGGAACGGGGGCGGGGCUUAGCCUGGGAGUUCUGGCAGGAGGCAAAGUUGGUGAGAGUCCUGGGACAUCUUACCCCCAGUGUUCCACAGGAGUCGUGACCACGUGUGAUGGGUGGGCACAGGUCUGCCUUGCUCCAGCCCCUCUUGCGGUCGCACUAGUGUGGAAUUCUCGGGUGUCAAGG
B2: ENSMUSG00000004113.268|Cacna1b (ssRNA)
RNA: GGGAGUUCUACAGUCCGACGAUCGCUUCGAUAUCCGCAUGCUACGUGUUACAAGAAACUGGCAGGAAGGAAAUGGCCCUGGAACAGGCCAGGUGCCUAGAGCUAAGUCAGGCCCCUGGCUUAGCACUAGAAAAAAUAAAACCUCAUGGCUGCUUUGCAAAGGGAAAACCCAUGCUCAGGAAGGUGUUCAGUGUGCACAGAUAGCUGGGAGGCCACGAGAGAAAGGUUGCACACAGACAGGCAGGCACUCCUUGGUGUGGUCUCUCUGUUUUGAAACUUCUGAUGACUUCUUGGUGGCUUGUUGCUCUUGCGGUCGCACUAGUGUGGAAUUCUCGGGUGUCAAGG
B3: ENSMUSG00000029028.187|Lrrc47|67:71 (ssRNA)
RNA: GGGAGUUCUACAGUCCGACGAUCGCUUCGAUAUCCGCAUGCUAGUCAGCGUGUCCCACUAUUCAUGUCCCAUCUCUGUGCAUCCUGACUGCGCACAUCCCAUCUCCGCAACACAACGCAUCUGUACCAGCACACAGCUGCCAUCCCUCGAGCCACAGUGCCUGGUCCUAAGGACCCAGCAGCUGCACAGAGGACUUGGUGGCCCCGUGCCUUGCCAUCUGGCUGAGAAGAGAACCAGACCCUCAGCCUUCCCCCUCGACACCUUCUCGUUGGUGACCUCUGACCUUAAAGGACCAUUUCUACCCUCUUGCGGUCGCACUAGUGUGGAAUUCUCGGGUGUCAAGG
B4: ENSMUSG00000061578.966|Ksr2 (ssRNA)
RNA: GGGAGUUCUACAGUCCGACGAUCGCUUCGAUAUCCGCAUGCUAGCCCUGGAUGUGACUAUAUGUGCUGAGAAGGGAAGGUAGUUUUCCCCCAGAAAGUCCCUUCUAAUAAACAUUGAUGACUUUAGAAUCCAUGACUCAGAAUUUUCCAGAGACCCAAUCCCUCGGGGUCCACUUAGUGAUGGGACCAUACAAGAGUUUAUUUCCAAUUAGAGAAUUGGGUCAACUGGGAAAGGCUUCUUUCCUGGUAACCCUGCUACUGAUACUAUGUUGAAACAGGAAUCGACUCUAACUGCUUUUUGGCCCUCUUGCGGUCGCACUAGUGUGGAAUUCUCGGGUGUCAAGG
B5: ENSMUSG00000031028.668|Tub (ssRNA)
RNA: GGGAGUUCUACAGUCCGACGAUCGCUUCGAUAUCCGCAUGCUAGGCAAAAUUUCUCUAGCUGAGAGCACACUUAGCCAGUUUUCACGCCUAGAACAUAUAUGUCGAUUUGCACAUGAUUGUCUUUUCCUAUUUUGGAGUGGUCAGACAUUUUAUUUUUGUUCAAAAUUAUCUGGAGUUUUAGACAAACUUGCAAAACUGUGCUUUUAUUAAGUGACUUUUUGAAUAAACUUUUUGGUAUUCUGAAGCAAAUGUAUUUAUUUAUUGGUAUGUGCAAUGACAAACUUGGUAUUUUCCCAUAAUGACUCUUGCGGUCGCACUAGUGUGGAAUUCUCGGGUGUCAAGG
B6: ENSMUSG00000061578.140|Ksr2 (ssRNA)
RNA: GGGAGUUCUACAGUCCGACGAUCGCUUCGAUAUCCGCAUGCUAGGCUGUGGCAAGAGAGUUCUGGUGUGUUCUCUCUGUGGGGCUAGCAAUGCCGGGGUUAAGUUCUCCCUCGGUGAUGGAGACGGUCCUGGGUAUGCAUGAUGGGUUACAUGGGUGUGUGUGUGUGUGUAACUGUUUACAAUGGUCUCCCUGCCUCUCACGGGCUGUGUUCCAGGAGAAUGCACAUAGAGAGGUUCUGUGGUCUCUGCUGUCGCCUGGUGCUGAAUCCUGAGUGGUUUCCCCACUGAGGACCCUGUGACCCUCUCUUGCGGUCGCACUAGUGUGGAAUUCUCGGGUGUCAAGG
B7: ENSMUSG00000061578.854|Ksr2|32:36 (ssRNA)
RNA: GGGAGUUCUACAGUCCGACGAUCGCUUCGAUAUCCGCAUGCUAAGAGCAAUACAGGAAAAGGUCAGGGGUGAGAACACACAUUGCCACUUCCUCCAGCUAGGACCUUUGAGCAUCACAUUGUGAAGCCAUCCAGGGACUUGGGGGUUAGGUCAGAGGUAUCAAUACAUCUCCGGAAACAUCGUCACAGAUACCUAGAGGUACUUCAUUGAUCCCUUGAAAAGCAUGUCUUAAUUCUGUUAAGAUGUCAAUCAAGAUUACACAUCUCACUGCUUCACAGGCCAUCAGGGCCCCAUUCUGAGGUCCUCUUGCGGUCGCACUAGUGUGGAAUUCUCGGGUGUCAAGG
B8: ENSMUSG00000090935.379|Synj2bp (ssRNA)
RNA: GGGAGUUCUACAGUCCGACGAUCGCUUCGAUAUCCGCAUGCUAAGAUGCAGGGAUAUUGGUGAGGUGGGAGCUGUCCUGUUUAUGUAACAUCUAAGUUGGUUUUAGAGUACUGAGGAUAGUUGAACCAAGCCUAUUUUUUUUCCACUUUAACAAAAUAAUUUCCUUCUUUUCAGUAAAUUGGCCAGACUAUUAUUUUGACAUAAGAUUAUGAAGAGUUUUCCCGACAGUCUAGCAGUCACUUAACAGAUGUUGAUUGCACAUUAGUUUUGUCAGGACACCUUUAUAAAAAGAGAAAUGCACAUCUCUUGCGGUCGCACUAGUGUGGAAUUCUCGGGUGUCAAGG
B9: ENSMUSG00000061578.1219|Ksr2 (ssRNA)
RNA: GGGAGUUCUACAGUCCGACGAUCGCUUCGAUAUCCGCAUGCUACAGCAUGCUUCACUCUAUGAAUGAGCCGCUGGGAUAUUGACAUGGAGAUGUGUUGAUGGAAAAAGCCUCCACACCCAACAUAACUCUCCAGAGAGAUAUUGAAAGUGAUGGGCAGAGAGUCUGACAAUGACCCAGGGGUCAUUGUGAGUCCUAGGCUGAAUCUGUAAUGGGGUCCAAAGUGCAGGAGAGACUGCAUUCACCUUGUUGGUGGGGUGGGGCUUCUUUCAUUACUUUAAGUAUCUGUAUGGGCUUGAGGCAUGCUCUUGCGGUCGCACUAGUGUGGAAUUCUCGGGUGUCAAGG
B10: ENSMUSG00000090935.669|Synj2bp (ssRNA)
RNA: GGGAGUUCUACAGUCCGACGAUCGCUUCGAUAUCCGCAUGCUAUGGAGUGAGAUGAGUGUGUGCCAGCCAGCAACUCUGUCCUUCUAGGUAACUGGUUCAUGCUGAACCUUGAGAUUCACCACUGUCAGGAGCUCUCUCUCUCUGCUUAGAAUCAUCCAGACAGCGGGCUGGUCAGCCCACAUUAAAUAAGAACAUGUGGGACUAGAAUUCAGUCAACAAUGACAUGUUUCAUCAGGUGGUUAAAAUGUACAGAUUCUGUUGGAAAUGUUCCAUGGUAUUUCAAUAGCCAGAAUGAAGAACUGCUCUUGCGGUCGCACUAGUGUGGAAUUCUCGGGUGUCAAGG
B11: ENSMUSG00000061578.1449|Ksr2 (ssRNA)
RNA: GGGAGUUCUACAGUCCGACGAUCGCUUCGAUAUCCGCAUGCUAGGUAUAUAAAUGGAUGGAUGGGUGAUGGAUGGGUAAAUGAAUGGAUAGGUAUGUGAAUGAAUGGAUGAUGGAUGAAUGGAUGGGUAGGUGGGUAGAUAGGUAUAUGAAUGAAUGGAUGAAUGGAUGGGUGAAUGGAUGGAUAGGUAUGUGAAUAAAUGGAUGGAUGGAUGGAUUGAUUUGUGAAUGAAUGGAUGAAUGGAUGGGUAGGUGGGUGGAUGCAUAGGCAAGUAGAUGAAUGAAUAUGUGGGUAGAAGGGUGAGCUCUUGCGGUCGCACUAGUGUGGAAUUCUCGGGUGUCAAGG
B12: ENSMUSG00000061578.1443|Ksr2 (ssRNA)
RNA: GGGAGUUCUACAGUCCGACGAUCGCUUCGAUAUCCGCAUGCUAGCAAGUAGGAUGGAUGGAUGAGUGAGUGGAUAGGUAGGUAUAUAAAUGGAUGGAUGGGUGAUGGAUGGGUAAAUGAAUGGAUAGGUAUGUGAAUGAAUGGAUGAUGGAUGAAUGGAUGGGUAGGUGGGUAGAUAGGUAUAUGAAUGAAUGGAUGAAUGGAUGGGUGAAUGGAUGGAUAGGUAUGUGAAUAAAUGGAUGGAUGGAUGGAUUGAUUUGUGAAUGAAUGGAUGAAUGGAUGGGUAGGUGGGUGGAUGCAUAGGCUCUUGCGGUCGCACUAGUGUGGAAUUCUCGGGUGUCAAGG
B13: ENSMUSG00000061578.1454|Ksr2 (ssRNA)
RNA: GGGAGUUCUACAGUCCGACGAUCGCUUCGAUAUCCGCAUGCUAGGGUAAAUGAAUGGAUAGGUAUGUGAAUGAAUGGAUGAUGGAUGAAUGGAUGGGUAGGUGGGUAGAUAGGUAUAUGAAUGAAUGGAUGAAUGGAUGGGUGAAUGGAUGGAUAGGUAUGUGAAUAAAUGGAUGGAUGGAUGGAUUGAUUUGUGAAUGAAUGGAUGAAUGGAUGGGUAGGUGGGUGGAUGCAUAGGCAAGUAGAUGAAUGAAUAUGUGGGUAGAAGGGUGAGUGGGUGGAUGAAUGGAUGGAUAGGUUGGUACUCUUGCGGUCGCACUAGUGUGGAAUUCUCGGGUGUCAAGG

What follows are binders tested against TDP-43 (Homo sapiens, UniProt Q13148 1-414) (assay: RNA Bind-n-Seq with designed 260-mer pool; 25 mM Tris-HCl, 150 mM KCl, 3 mM MgCl2, BSA (printed 500 mg/mL), 20 units/mL SUPERase IN; pH not stated; 500 nM RNA pool, 1 h, 4 C; TDP-43 5, 50, 500 nM; high values mean tight binding). Conditions: protein: recombinant; tags: SBP (GST cleaved off with PreScission; pGEX-GST-SBP).
TDP-43, sequence (Q13148 whole entry): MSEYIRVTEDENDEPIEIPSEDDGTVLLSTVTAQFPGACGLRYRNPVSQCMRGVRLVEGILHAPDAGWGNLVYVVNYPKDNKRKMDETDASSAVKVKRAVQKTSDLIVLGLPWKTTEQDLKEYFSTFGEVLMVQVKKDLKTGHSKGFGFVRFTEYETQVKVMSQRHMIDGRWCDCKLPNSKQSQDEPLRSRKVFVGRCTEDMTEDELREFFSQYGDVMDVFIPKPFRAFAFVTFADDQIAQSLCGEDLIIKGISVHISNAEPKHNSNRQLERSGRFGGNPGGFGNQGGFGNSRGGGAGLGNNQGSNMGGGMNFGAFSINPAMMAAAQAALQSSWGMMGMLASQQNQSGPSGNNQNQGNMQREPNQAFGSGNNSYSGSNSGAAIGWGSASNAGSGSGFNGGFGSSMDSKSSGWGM
Procedure, shortened: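 Binding (R) is the ratio of each oligo's mapped-read-normalized abundance in the bound fraction to its abundance in the input. To obtain it, SBP-tagged recombinant TDP-43 (5, 50 or 500 nM) on streptavidin beads was incubated with 500 nM of an in vitro-transcribed 260-nt 3′ UTR oligo pool for 1 h at 4 °C in 25 mM Tris-HCl, 150 mM KCl, 3 mM MgCl2, BSA and SUPERase IN. The RNA retained after washing was released with biotin, then reverse transcribed, amplified by PCR and sequenced.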

How did the binding signal turn out when B1 was run?
Its binding signal is 5.55 R (bound/input frequency ratio).

Which binding signal does the source give for B2 here?
The binding signal was 0.57 R (bound/input frequency ratio).

Which binding signal does the source give for B3 here?
The binding signal was 1.42 R (bound/input frequency ratio).

For B4, which binding signal is on record?
Its binding signal is 0.302 R (bound/input frequency ratio).

For B5, which binding signal is on record?
Its binding signal is 0.159 R (bound/input frequency ratio).

With B6 as the binder, how does the binding signal read?
Its binding signal is 5.07 R (bound/input frequency ratio).

B7 was tested. Which binding signal did it give?
Its binding signal is 0.103 R (bound/input frequency ratio).

B8 was tested. Which binding signal did it give?
Its binding signal is 0.043 R (bound/input frequency ratio).

Which binding signal does the source give for B9 here?
Its binding signal is 0.535 R (bound/input frequency ratio).

How did the binding signal turn out when B10 was run?
The binding signal was 1.53 R (bound/input frequency ratio).

For B11, which binding signal is on record?
Its binding signal is 3.93 R (bound/input frequency ratio).

With B12 as the binder, how does the binding signal read?
Its binding signal is 9.18 R (bound/input frequency ratio).

Which binding signal does the source give for B13 here?
Its binding signal is 2.48 R (bound/input frequency ratio).
